The values below come from PubChem BioAssay.

A short description of test [1]: inhibitors of TNFa-induced NFkB p65 translocation, primary screen, imaging, HUVEC, MLSMR starter and 10KST1 sets (AID 438;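 active = inhibition above 20% together with a positive visual image hit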;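 also: compound added about 3h40 before a 20 min TNFalpha stimulation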;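 as to inhibition: signal is the nuclear over cytoplasmic p65 intensity ratio per well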). As to conditions: HUVEC TNFa-induced p65 nuclear translocation; cell count: measured here: nuclei count (cytotoxicity indicator), at 2.08 µM; inhibition: at 2 µM, stronger effect = higher value, 0% TNFa-plus-vehicle, 100% no-TNFa wells.
Test [2] is described as follows: reduction of polyQ htt aggregates in cells – imaging, exon1htt(103Q)mCFP cells, high-content imaging, primary screen (AID 483;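 active = visual image review flags a hit and inhibition of aggregation exceeds 20%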;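 also: compound exposure lasted 3 days before fixation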;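 as to nuclei count: percent of the per-plate median nuclei count of sample wells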). As to conditions: exon1htt(103Q)mCFP cell line, aggregate imaging, at 2 µM; inhibition of aggregation: stronger effect = higher value; nuclei count: measured here: cell count, toxicity.
A short description of test [3]: endothelial E-selectin expression blockers – imaging, HUVEC, immunofluorescence, MLSMR starter and 10KST1 sets, primary screen (AID 487;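 active = visually confirmed hit in the image check and inhibition above 20%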;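 as to inhibition: signal is fraction of cell area covered by stained E-selectin grains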;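 as to nuclei count: 100% = median nuclei count of all wells on the same plate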). The conditions noted are these: HUVEC TNFalpha-induced E-selectin immunofluorescence imaging, at 2 µM; inhibition: stronger effect = higher value; nuclei count: measured here: cell number, toxicity.
Test [4] is described as follows: Primary imaging screen for DUSP6 inhibitors that restore phospho-Erk in transfected HeLa cells, chemical complementation (AID 609;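 active = compounds giving at least 50% inhibition in the cell-based MKP-3 phosphatase rescue imaging test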;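 as to inhibition: phospho-Erk level distribution per well compared with pooled transfected vehicle control wells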). The conditions noted are these: HeLa MKP-3 transfected, phospho-Erk imaging KS statistic, at 10 µM, cells stimulated with TPA for 15 min.
Test [5] has as its target Dual specificity protein phosphatase 6 (Homo sapiens) (UniProt Q16828). The description is as above. As to conditions: HeLa MKP-3 transfected, phospho-Erk imaging KS statistic; at 10 µM; stronger effect = higher value; cells stimulated with TPA for 15 min.
For test [6], the target named is Voltage-gated potassium channel subunit beta-2 (Rattus norvegicus) (UniProt P62483). The test is described as follows: inhibitors of rat Kvbeta2 reductase activity – biochemical, NADPH fluorescence, primary screen (AID 622;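 active = fluorescence slope higher than the sample average by over 3 SD, cut at about -0.22 in these data, passing the limit was not always enough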;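 also: slope of raw intensity against log time taken from 70 to 1610 s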). As to conditions: recombinant KvBeta, 4-cyanobenzaldehyde reduction, at 10 µM, stronger effect = higher value.
Test [7] has the same target. Briefly: enhancers of rat Kvbeta2 NADPH turnover – biochemical, NADPH fluorescence, primary screen (AID 623).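 Also: fluorescence intensity change per second fitted from 20 to 320 s.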 As to conditions: Recombinant KvBeta, NADPH fluorescence decrease slope, 10 min; at 10 µM; stronger effect = lower value.
Test [8] deals with Muscarinic acetylcholine receptor M4 (Homo sapiens) (UniProt P08173). The test is described as follows: M4-linked GIRK flux change, two-sided – cell-based, HEK293 M4/GIRK, thallium flux, BTC-AM, M4 allosteric agonist project, primary screen (AID 625;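 active = fluorescence slope after compound addition differing from the mean of all tested samples at 99.7% confidence, mostly higher but some lower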;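 also: thallium influx through GIRK channels coupled to M4 in HEK293 cells with BTC-AM dye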). As to conditions: at 10 µM, actives lie on both sides.
Test [9] in a line: inhibitors of larval lipid processing in zebrafish, primary screen, whole organism, PED6 fluorescence, gall bladder and intestine (AID 686;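 active = a full or partial loss of lipid-probe fluorescence in the fish gall bladder, intestine or both, judged by eye; inactive = no fluorescence loss, or compound toxic to the fish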;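 also: larvae 5 to 7 days old with five fish per well; signal comes from phospholipase A2 cleavage of quenched PED6 carried via bile; overnight exposure to compound and PED6 before scoring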). The conditions noted are these: Zebrafish larvae PED6 lipid processing, fluorescence scoring; screened at 20 µM (by protocol).
A short description of test [10]: loss of swimming-algae plug formation – whole organism, Chlamydomonas reinhardtii, WT vs cilia-less mutant, absorbance, 96-well, primary screen (AID 463189;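 active = inhibition at or above 50% relative to wild type and mutant plate controls; inactive = inhibition below 50%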;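 also: 0% = wild type cc124 cells in DMSO and 100% = ciliumless bld1 mutant cells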). The conditions noted are these: Chlamydomonas reinhardtii gravitaxis, OD600 absorbance, 2 days; at 10 µM; stronger effect = higher value.
Test [11] is described as follows: blockers of RIG-like receptor reporter activation – cell-based, Sendai virus stimulus, luciferase, 10K MLSCN set, TLR/RLR signaling modifier project, primary screen (AID 602276;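 active = inhibition at or above 50% at 10 µM; inactive = inhibition below 50%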;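 also: firefly luciferase from ISG56 promoter only with Renilla not read in this screen; 0% = Sendai virus plus DMSO and 100% = medium plus DMSO without virus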). As to conditions: HEK293 RL24 IRF3 luciferase reporter, at 10 µM, stronger effect = higher value. A general note: Reporter assays use an easily measured gene product as a stand-in for the process of interest.

Test [12] can be described thus: TLR3 IRF3 reporter activation blockers – cell-based, poly I:C stimulus, luciferase, 10K MLSCN set, primary screen (AID 602277;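 active = inhibition of the reporter signal at or above 50%; inactive = inhibition below 50%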). As to conditions: HEK293-TLR3 RL24 IRF3 luciferase reporter, at 10 µM, stronger effect = higher value.
[13] abbreviates: measured here: cell density z-score.
[14] abbreviates: measured here: nuclear c-Myc green intensity z-score.
Where [15] appears, read: measured here: nuclear pErk red intensity z-score, stronger effect = higher value.

Activity calls are given as the source filed them.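 The calls were made as follows, unless noted: active = NADPH fluorescence slope more negative than the mean of all samples by about 3 SD, 99.7% confidence; inactive = the rest.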

As a reminder, the inhibition is the relative decrease from the control value, in per cent.

Dual specificity protein phosphatase 6 (Homo sapiens), sequence (Q16828 whole entry, looked up): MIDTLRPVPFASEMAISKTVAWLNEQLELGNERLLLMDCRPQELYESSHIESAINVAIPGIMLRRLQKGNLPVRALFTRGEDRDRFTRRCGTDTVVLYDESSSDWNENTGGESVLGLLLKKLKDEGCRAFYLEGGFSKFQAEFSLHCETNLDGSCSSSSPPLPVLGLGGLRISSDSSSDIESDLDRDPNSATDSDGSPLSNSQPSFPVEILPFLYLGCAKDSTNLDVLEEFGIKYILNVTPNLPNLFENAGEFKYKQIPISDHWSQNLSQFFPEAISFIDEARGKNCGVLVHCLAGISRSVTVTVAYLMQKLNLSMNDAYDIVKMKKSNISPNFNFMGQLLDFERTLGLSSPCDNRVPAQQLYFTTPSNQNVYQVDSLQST
Muscarinic acetylcholine receptor M4 (Homo sapiens), sequence (P08173 whole entry, looked up): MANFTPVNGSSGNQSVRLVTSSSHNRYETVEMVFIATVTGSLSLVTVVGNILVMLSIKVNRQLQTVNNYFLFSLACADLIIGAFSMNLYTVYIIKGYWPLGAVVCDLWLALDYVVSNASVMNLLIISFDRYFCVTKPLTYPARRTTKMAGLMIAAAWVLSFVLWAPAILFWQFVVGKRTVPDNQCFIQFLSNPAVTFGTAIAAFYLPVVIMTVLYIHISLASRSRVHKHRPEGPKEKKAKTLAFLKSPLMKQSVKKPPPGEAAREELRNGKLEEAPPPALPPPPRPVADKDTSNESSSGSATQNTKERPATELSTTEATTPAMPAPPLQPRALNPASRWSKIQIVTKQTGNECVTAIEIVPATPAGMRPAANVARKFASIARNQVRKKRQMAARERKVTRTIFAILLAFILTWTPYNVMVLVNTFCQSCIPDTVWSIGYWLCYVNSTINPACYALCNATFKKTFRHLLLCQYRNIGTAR
Voltage-gated potassium channel subunit beta-2 (Rattus norvegicus), sequence (P62483 whole entry, looked up): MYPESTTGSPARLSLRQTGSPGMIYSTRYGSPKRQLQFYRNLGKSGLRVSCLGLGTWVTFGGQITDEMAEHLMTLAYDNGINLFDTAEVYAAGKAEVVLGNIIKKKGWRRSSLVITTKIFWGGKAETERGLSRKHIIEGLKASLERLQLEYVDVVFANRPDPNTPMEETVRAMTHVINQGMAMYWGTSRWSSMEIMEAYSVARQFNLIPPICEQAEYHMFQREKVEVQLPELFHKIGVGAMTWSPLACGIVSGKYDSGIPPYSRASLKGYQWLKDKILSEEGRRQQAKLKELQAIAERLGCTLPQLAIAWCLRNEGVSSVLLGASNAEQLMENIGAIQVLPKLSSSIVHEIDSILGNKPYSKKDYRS

Turning to `OCCNc1ncnc2c1c(-c1ccccc1)c(-c1ccccc1)n2Cc1ccco1`, the cell count in test [1] was 567. The inhibition in test [1] is -6.9% (inactive); in test [3], 13.3% (inactive); in test [5] it was -2.91% (inactive); in test [10] it was 46.8% (inactive); in test [11] it was 12.3% (inactive); in test [12], -0.125% (inactive). The inhibition of aggregation in [2] is 1.6% (inactive). The nuclei count in [2] was 114%; in test [3] it was 91.6%. Also, the z-score in test [4] (setting [13]) was -1.86; in [4] (setting [14]), -1.32; in [4] (setting [15]) it was -1.52. Further, the fluorescence slope is -0.472 (inactive) in [6] and 0.0047 (inactive) in test [8]. In addition, in test [7], the NADPH fluorescence slope was -6.4e-05 (inactive). For the same compound, the call in test [9] was inactive.
Turning to `CCOC(=O)c1c(-c2cccs2)csc1NC(=O)CCCC(=O)O`, the cell count in test [1] came to 550. The inhibition in test [1] was -0.4% (inactive); in test [3] it was -22.1% (inactive); in test [5], -5.81% (inactive); in test [10], 16.8% (inactive); in test [11], 15.6% (inactive); in [12], 21.7% (inactive). Moreover, the inhibition of aggregation in test [2] was -5% (inactive). Moreover, the nuclei count in [2] was found to be 110%; in test [3] it was 106%. The z-score in [4] (setting [13]) is 0.00511; in test [4] (setting [14]), -0.304; in test [4] (setting [15]) it was -0.262. Besides, the fluorescence slope is -0.427 (inactive) in [6] and 0.00466 (inactive) in test [8]. For the same compound, the NADPH fluorescence slope in [7] is -5.3e-05 (inactive). Further, the compound was called inactive in test [9].
On to `Clc1ccc(-n2ncc3c(NCCCn4ccnc4)ncnc32)cc1`, for which the cell count in test [1] was 618. For the same compound, the inhibition in test [1] was -10.7% (inactive); in [3], -41.4% (inactive); in test [5] it was 1.42% (inactive); in [10], -3.19% (inactive); in test [11], -0.733% (inactive); in test [12] it was -33.8% (inactive). Besides, in [2], the inhibition of aggregation is -16.9% (inactive). The nuclei count in test [2] was 105%; in test [3], 129%. Also, the z-score is -0.368 in [4] (setting [13]), 0.856 in test [4] (setting [14]) and 1.02 in [4] (setting [15]). Besides, the results for the fluorescence slope in test [6] and in test [8] were -0.386 (inactive) and 0.00622 (inactive), respectively. In addition, in test [7], the NADPH fluorescence slope is -5.7e-05 (inactive). In test [9], the compound was called inactive.
Take `CCOC(=O)c1ccc(CC2S/C(=C(\C#N)C(C)=O)NC2=O)cc1` (stereo not given): the cell count in [1] is 508. Also, the inhibition in test [1] is -6.4% (inactive); in test [3], -87.6% (inactive); in test [5] it was 13.4% (inactive); in [10], 13.1% (inactive); in test [11], 6.73% (inactive); in test [12], -11.5% (inactive). Also, in test [2], the inhibition of aggregation was -13.4% (inactive). The nuclei count in [2] worked out at 100%; in test [3] it was 145%. The z-score in test [4] (setting [13]) is 1.03; in [4] (setting [14]), -0.573; in [4] (setting [15]), 0.337. Further, the fluorescence slope in test [6] was -0.384 (inactive); in test [8] it was 0.00533 (inactive). Besides, the NADPH fluorescence slope in [7] was -4.5e-05 (inactive). In [9], the outcome was inactive.
As for `Cn1c(=O)[nH]c(=O)c2c1nc(N(CCO)Cc1ccccc1)n2Cc1ccccc1Cl`, the cell count in [1] was 650. Besides, the inhibition in test [1] is 4.6% (inactive); in [3], -37.5% (inactive); in [5], 1.63% (inactive); in test [10], 31.2% (inactive); in [11], 16.5% (inactive); in test [12], 28.7% (inactive). The inhibition of aggregation in test [2] was -19.3% (inactive). Also, the results for the nuclei count in test [2] and in [3] were 139% and 109%, respectively. Besides, the figures for the z-score in test [4] (setting [13]), in test [4] (setting [14]) and in [4] (setting [15]) were 1.19, -1.16 and -0.515, respectively. Besides, the fluorescence slope in test [6] was -0.438 (inactive); in test [8] it was 0.00652 (inactive). The NADPH fluorescence slope in [7] was -6.1e-05 (inactive). In addition, the compound was classed as inactive in test [9].
Take `Cn1c(SCC(=O)N2CCOCC2)nnc1-c1cccc(NC(=O)c2ccccc2F)c1`: in [1], the cell count was 576. The inhibition is -2.8% (inactive) in [1]; 17.5% (inactive) in test [3]; 1.63% (inactive) in test [5]; 20.3% (inactive) in test [10]; 13.9% (inactive) in [11]; 22.5% (inactive) in test [12]. Besides, the inhibition of aggregation in [2] is -17.6% (inactive). Besides, the nuclei count in test [2] turned out to be 115%; in [3], 107%. In addition, the z-score in test [4] (setting [13]) was -2.39; in test [4] (setting [14]) it was 0.78; in test [4] (setting [15]), -0.11. The fluorescence slope in test [6] was -0.578 (inactive); in [8], 0.00616 (inactive). Besides, in test [7], the NADPH fluorescence slope was -5.9e-05 (inactive). Also, the result in test [9] was inactive.
`Cc1ccc(-n2ncc3c(N4CCN(c5ccccc5)CC4)ncnc32)c(C)c1`: the cell count in test [1] was determined as 600. Also, the inhibition in [1] was -15.9% (inactive); in [3] it was -27.8% (inactive); in test [5], -12.6% (inactive); in test [10], 2.19% (inactive); in test [11], 20.5% (inactive); in [12] it was -19.9% (inactive). Also, the inhibition of aggregation in test [2] was -1.5% (inactive). For the same compound, the nuclei count worked out at 113% in test [2] and 154% in test [3]. The results for the z-score in [4] (setting [13]), in test [4] (setting [14]) and in test [4] (setting [15]) were -0.444, -0.19 and 1.79, respectively. The fluorescence slope in test [6] is -0.379 (inactive); in test [8] it was 0.00708 (inactive). In addition, in test [7], the NADPH fluorescence slope is -5e-05 (inactive). In addition, the call in [9] was inactive.
Take `COc1ccc(C(=O)NCCCCCC(=O)O)cc1OC`: the cell count in test [1] is 687. Further, the inhibition is -15.7% (inactive) in test [1]; -46.5% (inactive) in [3]; 18.9% (inactive) in test [5]; 32.7% (inactive) in test [10]; 3.62% (inactive) in [11]; 12.3% (inactive) in [12]. In [2], the inhibition of aggregation was 12.2% (inactive). The nuclei count in test [2] turned out to be 93%; in test [3], 119%. In addition, the z-score in [4] (setting [13]) was -0.456; in [4] (setting [14]), -0.271; in test [4] (setting [15]) it was 0.551. Moreover, the fluorescence slope in test [6] is -0.427 (inactive); in test [8] it was 0.00503 (inactive). The NADPH fluorescence slope in test [7] was -3.8e-05 (inactive). In [9], the outcome was inactive.
Take `Cc1ccc2[nH]c3c(N4CCOCC4)ncnc3c2c1`: the cell count in [1] was determined as 599. The inhibition in test [1] is -3.9% (inactive); in test [3], -12.3% (inactive); in [5], -1.98% (inactive); in test [10], -1.47% (inactive); in test [11], -15.5% (inactive); in [12] it was -85.9% (inactive). Further, the inhibition of aggregation in test [2] was 18.9% (inactive). Besides, the nuclei count in [2] was found to be 82.9%; in test [3], 152%. The z-score in [4] (setting [13]) was -1.33; in [4] (setting [14]), 0.984; in test [4] (setting [15]) it was 0.577. Moreover, the fluorescence slope was -0.16 (inactive) in test [6] and 0.00605 (inactive) in test [8]. Further, the NADPH fluorescence slope in [7] is -2.2e-05 (inactive). Moreover, the call in [9] was inactive.
As for `Nc1nc(NC(=O)c2cccs2)nn1-c1ccccc1`, the cell count in test [1] amounted to 647. The inhibition was -6.2% (inactive) in [1]; 28.5% (inactive) in test [3]; 14.4% (inactive) in test [5]; -2.85% (inactive) in test [10]; -31.7% (inactive) in test [11]; -72.3% (inactive) in [12]. Further, in test [2], the inhibition of aggregation is 2.6% (inactive). Further, the nuclei count in test [2] worked out at 104%; in [3], 140%. Besides, the z-score in test [4] (setting [13]) was -2.6; in test [4] (setting [14]), 0.834; in test [4] (setting [15]), 1.83. Besides, the results for the fluorescence slope in [6] and in test [8] were -0.486 (inactive) and 0.00702 (inactive), respectively. Besides, the NADPH fluorescence slope in test [7] is -6.6e-05 (inactive). Besides, the outcome in [9] was inactive.
